According to PubChem BioAssay (NCATS):
Results filed as inconclusive are left out. Entries that show only a call come without a potency. Active and inactive are the calls of the source. Unless noted, the call rests on the fitted dose curve; in most records, active means well fitted curve in the direction sought with a large enough effect; inconclusive means small, poorly fitted or top-dose-only effect, or another doubt; inactive means no such curve, though single readings can be large; an effect the other way counts as inactive or inconclusive.

How the values were obtained:
[1] = qHTS profiling of the MIPE4 collection as inhibitors of Plasmodium falciparum (3D7) proliferation (AID 743344; call rule not given here); conditions: P. falciparum 3D7 in erythrocytes, SYBR Green DNA fluorescence, 72 h; at 28.5 µM unless noted
Outline: (§1)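 Erythrocytes infected with P. falciparum (0.3% parasitemia, 2.5% hematocrit) incubated with compounds 72 h at 37 C, 5% CO2. Lysis with saponin/Triton buffer containing SYBR Green I, overnight at room temperature in the dark; DNA fluorescence (485/535 nm) normalised to 0.29 uM artemisinin and DMSO.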

[2] = qHTS profiling of the MIPE4 collection as inhibitors of Plasmodium falciparum (DD2) proliferation (AID 743345; call rule not given here); conditions: P. falciparum Dd2 in erythrocytes, SYBR Green DNA, 72 h; at 28.5 µM unless noted
Outline: as §1

[3] = qHTS profiling of the MIPE4 collection as inhibitors of Plasmodium falciparum (DD2) proliferation (Rep 2) (AID 743346; call rule not given here); conditions: P. falciparum Dd2 in erythrocytes, SYBR Green DNA, 72 h; at 28.5 µM unless noted
Outline: as §1

[4] = qHTS profiling of the MIPE4 collection as inhibitors of Plasmodium falciparum (HB3) proliferation (AID 743347; call rule not given here); conditions: P. falciparum HB3 in erythrocytes, SYBR Green DNA, 72 h; at 28.5 µM unless noted
Outline: as §1

[5] = High-throughput drug toxicity screening in the BPDCN cell line Gen2.2 (AID 1224824; call rule not given here;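 further: cells exposed to compounds for 48 h before reading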); conditions: Gen2.2 BPDCN cells; at 45.8 µM (top of the series) unless noted
Outline: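 CellTiter-Glo luminescence after 48 h compound exposure of Gen2.2 cells; percent activity set with DMSO as 100% and bortezomib (9.2 uM final) as 0%. Cells seeded at 500 per well, RPMI + 10% FBS, 37 °C.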

[6] = High-throughput drug toxicity screening in the BPDCN cell line Cal-1 (AID 1224825; call rule not given here); conditions: Cal-1 BPDCN cell viability, qHTS; at 45.8 µM (top of the series) unless noted
Outline: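 500 Cal-1 cells/well, RPMI + glutamine + 10% FBS (phenol red-free); cpd added by pin tool; 48 h, 37C, 5% CO2; CTG 15 min RT, lumi read. Normalised: DMSO 100%, bortezomib 9.2 uM 0%.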

[7] = qHTS assay for measurement of the activity of small molecule inhibitors on Zika virus induced Caspase-3 activity in human iPSC derived neural progenitor cells (hNPCs) (AID 1224857); further: nearly all actives have a fitted effect of over 65% in size
Outline: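 Human iPSC-derived neural progenitor cells pretreated 1 hr with compounds, then infected with Zika virus (2 FFU/cell) for 6 hours at 37 C. Caspase-3/7 measured by Caspase-Glo luminescence; % inhibition calculated from induction scaled to uninfected (0%) and infected (100%) wells.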

[8] = qHTS assay for measurement of the activity of small molecule inhibitors on Zika virus induced Caspase-3 activity in human astrocytoma cells (AID 1224859)
Outline: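 SNB-19 astrocytoma cells, 250/well, pretreated 1 h with compounds, then Zika virus at 2 FFU/cell for 6 h at 37 C; Caspase-Glo 3/7 luminescence after 30 min; percent inhibition normalised to uninfected and infected controls.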

[9] = qHTS Screen of the MIPE 4.0 Collection Against Ewings Sarcoma (RDES) (AID 1259252); further: nearly all actives have a fitted effect of over 35% in size; further: potency means the concentration at half of the fitted maximal effect
Outline: (§2)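 Cells plated in serum-containing RPMI (5% FBS) and treated with compound dilutions for 48 h. Readout luminescent viability; normalization relied on vehicle (no inhibition) and media-only columns (full inhibition).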

[10] = qHTS Screen of the MIPE 4.0 Collection Against Ewings Sarcoma (TC71) (AID 1259253); further: nearly all actives have a fitted effect of over 40% in size; further: potency means the concentration at half of the fitted maximal effect
Outline: as §2

[11] = qHTS Screen of the MIPE 4.0 Collection Against Ewings Sarcoma (EW8) (AID 1259255); further: nearly all actives have a fitted effect of over 35% in size; further: potency means the concentration at half of the fitted maximal effect
Outline: as §2

[12] = qHTS Screen of the MIPE 4.0 Collection Against Ewings Sarcoma (TC32) (AID 1259256); further: nearly all actives have a fitted effect of over 45% in size; further: potency means the concentration at half of the fitted maximal effect
Outline: as §2

[13] = qHTS assay to identify small molecule inhibitors of chordoma cells - UCH-1 (AID 1259355); further: nearly all actives have a fitted effect of over 55% in size
Outline: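 Seed 800 cells per well; incubate overnight at 37 C, 5% CO2. Add test compounds (15 concentrations), then the auranofin–topoisomerase-agent combination. Incubate 48hr, add CellTiter-Glo, wait 30min, read luminescence.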

[14] = qHTS assay to identify small molecule inhibitors of chordoma cells - UCH-2 (AID 1259356)
[15] = qHTS profiling for inhibitors of Plasmodium falciparum (3D7) proliferation (AID 743322; call rule not given here;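 further: infected erythrocytes exposed to compound for 72 h before lysis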); conditions: P. falciparum 3D7 proliferation; at 28.7 µM (top of the series)
Outline: as §1

[16] = qHTS profiling for inhibitors of Plasmodium falciparum (DD2) proliferation (AID 743323; call rule not given here); conditions: lower = more inhibition; at 28.7 µM (top of the series)
Outline: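 Parasite DNA quantified by SYBR Green fluorescence (ex 485, em 535 nm) after saponin/Triton lysis and overnight dark incubation. Cultures: 0.3% parasitemia, 2.5% hematocrit, 72 h, 37 C; data scaled between DMSO and 0.29 uM artemisinin.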

SMILES | parasite growth, % of DMSO control [1] [%] | parasite growth remaining, % of DMSO control (lower = more inhibition) [2] [%] | parasite growth, % of control (lower = inhibition) [3] [%] | growth, % of control [4] [%] | cell viability, % of control (lower = more cytotoxic) [5] [%] | viability (% of control) [6] [%] | Potency [7] | Potency [8] | Potency [9] | Potency [10] | Potency [11] | Potency [12] | Potency [13] | Potency [14] | remaining parasite growth % (stronger effect = lower value) [15] [%] | activity, percent of control [16] [%]
Cc1noc(NS(=O)(=O)c2ccc(N)cc2)c1C | 96.2 | 98.9 | 103 | 98.2 | 138 | 96.8 | inactive | inactive | inactive | inactive | inactive | inactive | inactive | inactive | – | –
COc1c(N2CCNC(C)C2)c(F)cc2c(=O)c(C(=O)O)cn(C3CC3)c12 (stereo unspecified) | 17.5 | 11.3 | 23.4 | 21.7 | 111 | 78 | inactive | inactive | inactive | inactive | inactive | inactive | inactive | inactive | – | –
O=P(O)(O)C(O)(Cc1cccnc1)P(=O)(O)O | 71.4 | – | 80.5 | – | 147 | 125 | inactive | inactive | inactive | inactive | inactive | inactive | inactive | inactive | – | –
O=c1cc(O)c(Cl)c[nH]1 | 29 | 122 | 20.4 | 21.5 | 246 | 39.2 | inactive | inactive | inactive | inactive | inactive | inactive | inactive | inactive | – | –
COC(=O)Nc1nc2ccc(C(=O)c3ccccc3)cc2[nH]1 | 61.1 | 97.7 | 71 | 84.4 | 176 | 22 | inactive | inactive | 0.662 µM (active) | 1.48 µM (active) | 0.526 µM (active) | 0.418 µM (active) | inactive | inactive | – | –
CC(C)Cn1cnc2c(N)nc3ccccc3c21 | 43.4 | 74.5 | 32.3 | – | 11.8 | 3.23 | inactive | inactive | 16.6 µM (active) | 18.7 µM (active) | 7.43 µM (active) | 18.7 µM (active) | inactive | inactive | – | –
CCOC(=O)[C@H](CCc1ccccc1)N[C@H]1CS[C@H](c2cccs2)CN(CC(=O)O)C1=O | 5.73 | 58.9 | 6.49 | 6.02 | 189 | 14 | inactive | inactive | 4.18 µM (active) | 5.9 µM (active) | 5.9 µM (active) | 4.18 µM (active) | inactive | inactive | – | –
Cc1ccnc2c1NC(=O)c1cccnc1N2C1CC1 | – | – | – | – | 1.63 | 7.09 | inactive | inactive | inactive | inactive | inactive | inactive | inactive | inactive | – | –
CC(C)(C#N)c1cc(Cn2cncn2)cc(C(C)(C)C#N)c1 | 89.6 | – | 88.7 | – | 47 | 105 | inactive | inactive | inactive | inactive | inactive | inactive | inactive | inactive | – | –
O=C(O)CCn1c2c(c3ccccc31)C[C@H](NS(=O)(=O)c1ccc(F)cc1)CC2 | – | – | – | – | 124 | 118 | inactive | inactive | inactive | inactive | inactive | inactive | – | – | – | –
CC[C@H](NC(C)C)[C@H](O)c1ccc(O)c2[nH]c(=O)ccc12 | 96.3 | – | 92.5 | 96.3 | 160 | 121 | inactive | inactive | inactive | inactive | inactive | inactive | inactive | inactive | – | –
CC(C)(C)NC(=O)[C@H]1CC[C@H]2[C@@H]3CC[C@H]4NC(=O)C=C[C@]4(C)[C@H]3CC[C@]12C | 60.2 | 91.7 | 53 | 72.9 | 25.5 | 4.87 | inactive | inactive | 1.05 µM (active) | 1.32 µM (active) | 5.9 µM (active) | 3.72 µM (active) | inactive | inactive | – | –
COc1ccc2cc3[n+](cc2c1OC)CCc1cc2c(cc1-3)OCO2 | 5.45 | 6.26 | 13.4 | 4.47 | 19.2 | 7.43 | inactive | inactive | 8.33 µM (active) | 5.9 µM (active) | 11.8 µM (active) | 7.43 µM (active) | inactive | inactive | – | –
CC1=NN(c2ccccc2)C(=O)C1 | 89.4 | 94.6 | 86.2 | 103 | 112 | 99.8 | inactive | inactive | inactive | inactive | inactive | inactive | inactive | inactive | – | –
COc1ncnc(NS(=O)(=O)c2ccc(N)cc2)c1OC | 170 | – | 99.5 | 747 | 106 | 96.2 | inactive | inactive | inactive | inactive | inactive | inactive | inactive | inactive | 82.4 | 85.3
O=C(N[C@H](CO)[C@H](O)c1ccc([N+](=O)[O-])cc1)C(Cl)Cl | 94.4 | – | 83.1 | 105 | 136 | 116 | inactive | inactive | inactive | inactive | inactive | inactive | inactive | inactive | – | –
N[C@@H](C(=O)N[C@@H]1C(=O)N2C(C(=O)O)=C(Cl)CS[C@H]12)c1ccccc1 | 80.9 | – | 115 | 97.6 | 133 | 108 | inactive | inactive | inactive | inactive | inactive | inactive | inactive | inactive | – | –
